In ChEMBL document CHEMBL5308504, “Tm Shift (DSF) assay results for EUbOPEN Chemogenomics Library” (2023) one finds ΔTm data, which are given here for 40 molecules.

Several values for one entry are separate records, joined by “and”; a condition that tells them apart may be missing. Equal values may be shown once.

One assay deals with Tyrosine-protein kinase ABL1 (Homo sapiens) (UniProt P00519). The settings on record: Compound concentration 20.0 uM, Protein concentration 2.0 uM, Result type QC Liability.
Tyrosine-protein kinase ABL1 (Homo sapiens), sequence (P00519 whole entry): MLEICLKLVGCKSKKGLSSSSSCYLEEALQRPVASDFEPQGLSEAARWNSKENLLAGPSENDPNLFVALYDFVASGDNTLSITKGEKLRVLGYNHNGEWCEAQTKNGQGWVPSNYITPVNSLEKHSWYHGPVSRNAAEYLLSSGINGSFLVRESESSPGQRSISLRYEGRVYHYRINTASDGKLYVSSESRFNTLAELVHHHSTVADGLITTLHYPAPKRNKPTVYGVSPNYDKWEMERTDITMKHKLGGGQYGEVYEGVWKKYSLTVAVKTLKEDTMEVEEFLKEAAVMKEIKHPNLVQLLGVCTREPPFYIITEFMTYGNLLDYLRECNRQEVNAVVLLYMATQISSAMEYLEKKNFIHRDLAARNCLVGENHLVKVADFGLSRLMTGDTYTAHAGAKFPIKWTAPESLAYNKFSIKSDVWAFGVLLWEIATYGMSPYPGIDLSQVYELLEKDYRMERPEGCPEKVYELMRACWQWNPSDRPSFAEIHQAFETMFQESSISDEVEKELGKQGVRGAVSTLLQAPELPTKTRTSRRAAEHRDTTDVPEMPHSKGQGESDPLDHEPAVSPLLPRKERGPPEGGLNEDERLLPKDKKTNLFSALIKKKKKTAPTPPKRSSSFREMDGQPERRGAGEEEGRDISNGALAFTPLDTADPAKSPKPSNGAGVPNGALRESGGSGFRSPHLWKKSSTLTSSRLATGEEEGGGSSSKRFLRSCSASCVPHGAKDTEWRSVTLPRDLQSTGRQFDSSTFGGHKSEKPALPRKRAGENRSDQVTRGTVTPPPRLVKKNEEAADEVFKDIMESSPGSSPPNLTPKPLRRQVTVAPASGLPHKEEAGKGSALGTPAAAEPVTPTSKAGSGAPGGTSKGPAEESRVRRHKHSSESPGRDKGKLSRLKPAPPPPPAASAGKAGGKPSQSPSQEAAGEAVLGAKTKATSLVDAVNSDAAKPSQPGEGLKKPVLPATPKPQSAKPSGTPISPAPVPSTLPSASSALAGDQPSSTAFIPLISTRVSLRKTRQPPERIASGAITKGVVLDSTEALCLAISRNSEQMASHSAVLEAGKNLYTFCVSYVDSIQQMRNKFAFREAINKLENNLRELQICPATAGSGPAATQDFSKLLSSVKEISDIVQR
`COc1ccc(COc2ccc(Cc3cnc(N)nc3N)cc2OC)cc1`: the thermal shift (ΔTm) was -0.19 °C. Same read-out and setting: in the case of `O=C1NC(=NCc2cccs2)SC1=Cc1ccc2ncccc2c1` it was 2.9 °C. Regarding `COc1ccc(F)c(F)c1C(=O)c1cnc(NC2CCN(S(C)(=O)=O)CC2)nc1N`, the shift in melting temperature (ΔTm) was 0.33 °C. In the case of `COc1cc2nc([C@@H]3CCCS(=O)(=O)C3)n(C)c2cc1NC(=O)c1cccc(C(C)(F)F)n1`, the shift in melting temperature (ΔTm) worked out at 0.81 °C.

As for `CC(C)(C)c1cnc(CSc2cnc(NC(=O)C3CCN(CC(=O)NCCOCCOCCOCCNc4cccc5c4C(=O)N(C4CCC(=O)NC4=O)C5=O)CC3)s2)o1` (configuration not stated), the ΔTm is -2.84 °C. Same read-out and setting: as for `COc1cc(N(C)c2ccnc3ccc(C(F)(F)F)cc23)cc(OC)c1OC`, the figure is 0.48 °C; as for `Cn1cnc(Cn2ccc3ccc(CNCc4[nH]c5ccccc5c4[C@@H]4NC(=O)c5ccc(O)cc54)cc32)c1`, 0.7 °C.

Regarding `CN(C)CC#Cc1ccc2[nH]c3c(c2c1)-c1nc(N)ncc1CCC3`, the ΔTm stood at 0.75 °C. `NS(=O)(=O)c1ccc(Nc2nc(OCC3CCCCC3)c3nc[nH]c3n2)cc1`: the thermal shift (ΔTm) was 5.71 °C.

Turning to `C[C@@H]1Cc2c([nH]c3ccccc23)[C@@H](c2c(F)cc(/C=C/C(=O)O)cc2F)N1CC(C)(C)F`, the ΔTm is -0.24 °C.

`Cc1cccc(-c2[nH]c(CNc3ccccc3F)nc2-c2ccc3ncnn3c2)n1`: the ΔTm turned out to be 3.23 °C. On the same count and under the same terms, as for `CCN1CCN(Cc2ccc(C(=O)Nc3ccc(C)c(Oc4ccc5c(c4)CC(=O)N5)c3)cc2C(F)(F)F)CC1`, the figure is 12.9 °C; as for `CC(=O)Nc1nc(CN2CCC[C@H](Cc3cc(C)nc(C)c3)C2)cs1`, 0.19 °C. Still for that read-out and setting: in the case of `Nc1ncnc2[nH]c(-c3ccccc3)nc12` it was 3.48 °C; in that of `CNc1nc(Nc2ccc(C(=O)N3CCOCC3)cc2OC)ncc1Cl`, 0.4 °C. Consider `COCCNC1CCC(Nc2cc(-c3csc(NCC4(C#N)CCOCC4)n3)c(Cl)cn2)CC1` (configuration not stated), for which the ΔTm was 0.32 °C. Turning to `CNC(=O)c1c(F)cccc1Nc1nc(Nc2cc3c(cc2OC)CCN3C(=O)CN(C)C)nc2[nH]ccc12`, the shift in melting temperature (ΔTm) is -0.29 °C.

For the molecule `CCc1nc(-c2cccc(C)c2)c(-c2ccnc(NC(=O)c3ccccc3)c2)s1`, the ΔTm was determined as 1.26 °C. As to `c1ccc(C(OC2CCN(CCCc3nnn[nH]3)CC2)c2ccccc2)cc1`, the ΔTm is 0.21 °C. As for `CC(C=CC1=C(C)CCCC1(C)C)=CC=CC(C)=CC(=O)O`, the ΔTm stood at 0.39 °C. Same read-out and setting: as for `COc1nc2ccc([C@@](O)(c3ccccc3)C3CCN(C(C)=O)CC3)cc2c(Cl)c1Cc1ccc(-n2cccn2)cc1`, the figure is -0.06 °C. On the same count and under the same terms, as for `CC(=O)Oc1ccc2c(c1)[C@@]1(C)CCC[C@](C)(C(=O)OC(=O)[C@@]3(C)CCC[C@]4(C)c5cc(OC(C)=O)ccc5CC[C@@H]34)[C@@H]1CC2`, the figure is 0.17 °C. On the same count and under the same terms, in the case of `CCOC(=O)C1Cc2ccccc2CN1C(=O)c1ccc(SC)s1` (configuration not stated) it was 0.02 °C. On to `CC(C)(C)c1cnc(CSc2cnc(NC(=O)C3CCNCC3)s2)o1`, for which the shift in melting temperature (ΔTm) was 0.04 °C.

Consider `COc1cc(-c2cn(C)c(=O)c3cnccc23)c(OC)cc1CN(C)C`, for which the thermal shift (ΔTm) stood at 0.49 °C. Turning to `CCN1CCN(Cc2ccc(Nc3ncc(F)c(-c4cc(F)c5nc(C)n(C(C)C)c5c4)n3)nc2)CC1`, the thermal shift (ΔTm) came to 3.44 °C. Turning to `CCc1cnn2c(NCc3ccc[n+]([O-])c3)cc(N3CCCCC3CCO)nc12` (configuration not stated), the ΔTm was found to be 0.22 °C. The same measure, in the same setting: in the case of `Cn1cc(-n2cnc3c(NCc4nc5cc(Cl)c(Cl)cc5[nH]4)nc(N4CCOCC4)nc32)cn1` it was -0.15 °C; in that of `O=C(NC1CCNCC1)c1n[nH]cc1NC(=O)c1c(Cl)cccc1Cl`, 0.36 °C. For the molecule `COc1cc2ncnc(Nc3cccc(O)c3)c2cc1OC`, the ΔTm was 8.2 °C.

Regarding `CC(C)C(=O)N[C@@H]1CCN(C(=O)Nc2nc3c(s2)-c2nc(-c4ccccc4Cl)ncc2CC3)C1`, the thermal shift (ΔTm) was determined as 2.72 °C.

Turning to `O=S(=O)(Nc1ccc(C(O)(C(F)(F)F)C(F)(F)F)cc1)c1cccs1`, the ΔTm turned out to be 0.41 °C.

As for `CCN(C(=O)c1cc(F)ccc1Oc1cncnc1N1CC2(CCN(C[C@H]3CC[C@H](NS(=O)(=O)CC)CC3)CC2)C1)C(C)C`, the shift in melting temperature (ΔTm) came out at 0.01 °C. As for `Cc1cccc(-c2nn3c(c2-c2ccnc4ccc(C(N)=O)cc24)CCC3)n1`, the ΔTm amounted to 1.72 °C. Still for that read-out and setting: as for `C[C@H](CCC(=O)O)[C@H]1CC[C@H]2[C@@H]3CC[C@@H]4C[C@H](O)CC[C@]4(C)[C@H]3C[C@H](O)[C@]12C`, the figure is -0.07 °C; as for `CC[C@@H]1C(=O)N(C)c2cnc(Nc3ccc(C(=O)NC4CCN(C)CC4)cc3OC)nc2N1C1CCCC1`, 1.51 °C.

Another assay has as its target Cyclin-dependent kinase 2 (Homo sapiens) (UniProt P24941). Conditions: Compound concentration 20.0 uM, Protein concentration 2.0 uM, Result type QC Liability.
In the case of `COc1cc2nc([C@@H]3CCCS(=O)(=O)C3)n(C)c2cc1NC(=O)c1cccc(C(C)(F)F)n1`, the ΔTm worked out at 0.09 °C.

Consider `O=C(Nc1ccc(OC(F)(F)Cl)cc1)c1cnc(N2CC[C@@H](O)C2)c(-c2cc[nH]n2)c1`, for which the ΔTm is 1.08 °C. The same measure, in the same setting: as for `CC1(C)C(=O)N([C@H]2CCc3c(O)cccc32)c2nc(Nc3cccc(CN4CCCC4)c3)ncc21`, the figure is 6.13 °C; as for `CC(C)(C)c1cnc(CSc2cnc(NC(=O)C3CCN(CC(=O)NCCOCCOCCOCCNc4cccc5c4C(=O)N(C4CCC(=O)NC4=O)C5=O)CC3)s2)o1` (configuration not stated), 9.12 °C; as for `COc1cc(N(C)c2ccnc3ccc(C(F)(F)F)cc23)cc(OC)c1OC`, -0.12 °C. On the same count and under the same terms, in the case of `Cn1cnc(Cn2ccc3ccc(CNCc4[nH]c5ccccc5c4[C@@H]4NC(=O)c5ccc(O)cc54)cc32)c1` it was 0.07 °C.

On to `CN(C)CC#Cc1ccc2[nH]c3c(c2c1)-c1nc(N)ncc1CCC3`, for which the ΔTm is -0.08 °C. For `Cc1ccc(-n2nc(C(C)(C)C)cc2NC(=O)Nc2ccc(OCCN3CCOCC3)c3ccccc23)cc1`, the ΔTm is 1.17 °C and 1.39 °C. Same read-out and setting: as for `C[C@@H]1Cc2c([nH]c3ccccc23)[C@@H](c2c(F)cc(/C=C/C(=O)O)cc2F)N1CC(C)(C)F`, the figure is -0.07 °C. Consider `Cc1cccc(-c2[nH]c(CNc3ccccc3F)nc2-c2ccc3ncnn3c2)n1`, for which the ΔTm came out at 0.92 °C. In the case of `CCN1CCN(Cc2ccc(C(=O)Nc3ccc(C)c(Oc4ccc5c(c4)CC(=O)N5)c3)cc2C(F)(F)F)CC1`, the ΔTm is 0.01 °C. With `CC(=O)Nc1nc(CN2CCC[C@H](Cc3cc(C)nc(C)c3)C2)cs1`, the thermal shift (ΔTm) was found to be 0 °C. On the same count and under the same terms, as for `Nc1ncnc2[nH]c(-c3ccccc3)nc12`, the figure is 0.92 °C. On the same count and under the same terms, as for `CNc1nc(Nc2ccc(C(=O)N3CCOCC3)cc2OC)ncc1Cl`, the figure is 0.09 °C; as for `COCCNC1CCC(Nc2cc(-c3csc(NCC4(C#N)CCOCC4)n3)c(Cl)cn2)CC1` (configuration not stated), 1.7 °C; as for `CNC(=O)c1c(F)cccc1Nc1nc(Nc2cc3c(cc2OC)CCN3C(=O)CN(C)C)nc2[nH]ccc12`, 0.06 °C.

As to `CCc1nc(-c2cccc(C)c2)c(-c2ccnc(NC(=O)c3ccccc3)c2)s1`, the ΔTm was -1.36 °C.

For `c1ccc(C(OC2CCN(CCCc3nnn[nH]3)CC2)c2ccccc2)cc1`, the ΔTm is 0.54 °C. The same measure, in the same setting: in the case of `CC(C=CC1=C(C)CCCC1(C)C)=CC=CC(C)=CC(=O)O` it was 0.25 °C; in that of `COc1nc2ccc([C@@](O)(c3ccccc3)C3CCN(C(C)=O)CC3)cc2c(Cl)c1Cc1ccc(-n2cccn2)cc1`, -0.4 °C. On the same count and under the same terms, in the case of `CC(=O)Oc1ccc2c(c1)[C@@]1(C)CCC[C@](C)(C(=O)OC(=O)[C@@]3(C)CCC[C@]4(C)c5cc(OC(C)=O)ccc5CC[C@@H]34)[C@@H]1CC2` it was 0.49 °C; in that of `COc1ccc(N(C(=O)Nc2c(C)cccc2C)c2cc(Nc3ccc(N4CCN(C)CC4)cc3)ncn2)c(OC)c1`, 0.7 °C; in that of `CCOC(=O)C1Cc2ccccc2CN1C(=O)c1ccc(SC)s1` (configuration not stated), 0.34 °C. The same measure, in the same setting: in the case of `COc1cc(-c2cn(C)c(=O)c3cnccc23)c(OC)cc1CN(C)C` it was 0.53 °C; in that of `Cn1cc(-n2cnc3c(NCc4nc5cc(Cl)c(Cl)cc5[nH]4)nc(N4CCOCC4)nc32)cn1`, 0.06 °C. For `CC(C)C(=O)N[C@@H]1CCN(C(=O)Nc2nc3c(s2)-c2nc(-c4ccccc4Cl)ncc2CC3)C1`, the ΔTm was 0.75 °C. The same measure, in the same setting: as for `O=S(=O)(Nc1ccc(C(O)(C(F)(F)F)C(F)(F)F)cc1)c1cccs1`, the figure is 0.73 °C. The same measure, in the same setting: as for `CCN(C(=O)c1cc(F)ccc1Oc1cncnc1N1CC2(CCN(C[C@H]3CC[C@H](NS(=O)(=O)CC)CC3)CC2)C1)C(C)C`, the figure is 0.94 °C. The same measure, in the same setting: in the case of `Cc1cccc(-c2nn3c(c2-c2ccnc4ccc(C(N)=O)cc24)CCC3)n1` it was 0.75 °C; in that of `C[C@H](CCC(=O)O)[C@H]1CC[C@H]2[C@@H]3CC[C@@H]4C[C@H](O)CC[C@]4(C)[C@H]3C[C@H](O)[C@]12C`, 0.15 °C; in that of `CC[C@@H]1C(=O)N(C)c2cnc(Nc3ccc(C(=O)NC4CCN(C)CC4)cc3OC)nc2N1C1CCCC1`, 0.58 °C.
